Among the data in PubChem BioAssay are z-score and composite z-score values, retold here.

A short description of experiment [1]: E. coli DRC41 culture turbidity changes, primary screen, E. coli filamentation inducer project, strain DRC41, OD650, 48 h (AID 1152).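 Also: E. coli MC1000 strain DRC41 lacking acrAB efflux pump and sulA.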 The note with it: E. coli DRC41 (acrAB sulA), higher = more signal, called active from +8 up or from −8 down.
Experiment [2] is described as follows: small-molecule binders of probe aLefty1, primary screen, biochemical, small-molecule microarray, 635/667 nm fluorescence (AID 1153).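 Also: score merges spot fluorescence with signal-to-noise ratio from the scanned slide images.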 The note with it: higher = more signal.
Experiment [3] is described as follows: PSAC antagonists in infected red cells, primary screen, cell-based, P. falciparum Indochina, OD700, 1 h (AID 1154). The note with it: P. falciparum Indochina infected RBC osmotic lysis, higher = more signal, called active from +8 up or from −8 down.
Experiment [4] is described as follows: PSAC antagonists in infected red cells, primary screen, cell-based, P. falciparum Indochina, OD700, 2 h (AID 1155).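 Also: lysis reports solute entry through the parasite surface anion channel PSAC; channel blockers reduce lysis of infected cells.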 The note with it: P. falciparum Indochina infected erythrocytes, osmotic lysis OD700; higher = more signal, called active from +8 up or from −8 down.
Experiment [5] can be described thus: osmotic lysis modulators in infected erythrocytes, primary screen, PSAC antagonist project, cell-based, P. falciparum Indochina, OD700, 3 h (AID 1156). As to conditions: higher = more signal, called active from +8 up or from −8 down.
A short description of experiment [6]: PSAC antagonists in infected red cells, primary screen, cell-based, P. falciparum Indochina, OD700, 18 h (AID 1157). The note with it: P. falciparum Indochina infected erythrocytes, osmotic lysis OD700, 18 h; higher = more signal, called active from +8 up or from −8 down.
A short description of experiment [7]: modulators of S6 phosphorylation in cells, primary screen, cell-based, A549, cytoblot, luminescence, serum-stimulated (AID 1158).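 Also: serum-stimulated A549 lung adenocarcinoma cells; signal is phosphorylated S6 detected by cytoblot immunostaining with HRP secondary.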 The note with it: A549 phospho-S6 cytoblot, 5 h, higher = more signal.
Experiment [8] concerns the target NADPH oxidase 2 (Homo sapiens) (UniProt P04839). Briefly: NOX2-dependent H2O2 signal modulators, primary screen, NOX inhibitor project, cell-based, HEK293-NOX2, PMA-stimulated, Amplex Red fluorescence (AID 1159). Also: test concentration not given here. The note with it: 45 min, higher = more signal, called active from +8 up or from −8 down.
Experiment [9] deals with NADPH oxidase 4 (Homo sapiens) (UniProt Q9NPH5). The experiment in a line: NOX4-dependent H2O2 signal modulators, primary screen, NOX inhibitor project, cell-based, HEK293-NOX4, tetracycline-induced, Amplex Red fluorescence (AID 1160). As to conditions: 45 min, higher = more signal, called active from +8 up or from −8 down.
In experiment [10] the target is NADPH oxidase 5 (Homo sapiens) (UniProt Q96PH1). Briefly: NOX5-dependent H2O2 signal modulators, primary screen, NOX inhibitor project, cell-based, HEK293-NOX5, Amplex Red fluorescence (AID 1161). The note with it: HEK293-NOX5, ionomycin, 45 min, higher = more signal.
A short description of experiment [11]: A549 cell viability effects, profiling panel, calcein-AM fluorescence, 48 h, basal (AID 1162). Also: test concentration not given here. The note with it: higher = more signal.
Experiment [12] can be described thus: adipocyte viability effects, profiling panel, cell-based, 3T3-L1 adipocytes, calcein-AM fluorescence, 48 h, basal (AID 1163). Also: test concentration not given here. As to conditions: 3T3-L1 adipocytes viability, higher = more signal.
The nature of experiment [13]: HepG2 cell viability effects, profiling panel, calcein-AM fluorescence, 48 h, basal (AID 1164). Also: test concentration not given here. As to conditions: higher = more signal.
Experiment [14] is described as follows: MM1S cell viability effects, profiling panel, calcein-AM fluorescence, 48 h, basal (AID 1165).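 Also: viability of MM1S multiple myeloma cells under basal unstimulated conditions; test concentration not given here.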 The note with it: higher = more signal.
A short description of experiment [15]: basal RPMI8226 viability, no added stimulus, profiling panel, cell-based, calcein-AM fluorescence, 48 h, PK04 Diversity Set (AID 1166).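 Also: cells grown under basal conditions without added stimulus; test concentration not given here.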 As to conditions: RPMI8226 myeloma viability, higher = more signal.
Experiment [16] in a line: basal HepG2 mitochondrial membrane potential changes, profiling panel, cell-based, JC-1 fluorescence, 24 h, 100 nL compound (AID 1167). Also: test concentration not given here. As to conditions: higher = more signal.
Experiment [17] in a line: basal 3T3-L1 adipocyte mitochondrial potential changes, profiling panel, cell-based, JC-1 fluorescence, 3T3-L1 adipocytes, 24 h, 100 nL compound (AID 1168). Also: test concentration not given here. The note with it: JC-1 mitochondrial fluorescence, higher = more signal, called active from +8 up or from −8 down.
A short description of experiment [18]: basal RPMI8226 mitochondrial membrane potential changes, profiling panel, cell-based, JC-1 fluorescence, 24 h, 100 nL compound (AID 1169). Also: test concentration not given here. As to conditions: RPMI8226 myeloma, JC-1 mitochondrial potential fluorescence, higher = more signal.
Experiment [19] in a line: basal MM1S mitochondrial membrane potential changes, profiling panel, cell-based, JC-1 fluorescence, 24 h, 100 nL compound (AID 1170). Also: test concentration not given here. As to conditions: higher = more signal.
A short description of experiment [20]: A549 lung cancer cell viability effects, profiling panel, resazurin fluorescence, 24 h, PK04 Diversity Set (AID 1171). Also: test concentration not given here. As to conditions: higher = more signal, called active from +8 up or from −8 down.

Activity calls are given as the source filed them.

Sequence of NADPH oxidase 4 (Homo sapiens) (Q9NPH5 whole entry, looked up): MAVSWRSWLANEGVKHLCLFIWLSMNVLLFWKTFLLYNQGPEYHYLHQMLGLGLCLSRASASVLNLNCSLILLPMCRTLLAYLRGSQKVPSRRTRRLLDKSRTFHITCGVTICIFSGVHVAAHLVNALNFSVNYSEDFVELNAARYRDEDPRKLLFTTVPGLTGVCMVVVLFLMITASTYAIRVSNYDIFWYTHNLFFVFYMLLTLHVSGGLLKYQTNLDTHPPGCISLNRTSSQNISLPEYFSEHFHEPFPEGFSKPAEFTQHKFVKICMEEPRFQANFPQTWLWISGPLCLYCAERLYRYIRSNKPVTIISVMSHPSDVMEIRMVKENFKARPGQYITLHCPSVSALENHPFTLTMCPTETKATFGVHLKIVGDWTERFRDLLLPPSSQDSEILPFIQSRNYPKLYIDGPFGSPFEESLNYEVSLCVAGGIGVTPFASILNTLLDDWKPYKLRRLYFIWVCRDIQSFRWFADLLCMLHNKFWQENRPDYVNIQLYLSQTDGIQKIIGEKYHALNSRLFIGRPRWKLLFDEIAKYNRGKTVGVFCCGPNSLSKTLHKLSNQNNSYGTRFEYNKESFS
Sequence of NADPH oxidase 5 (Homo sapiens) (Q96PH1 whole entry, looked up): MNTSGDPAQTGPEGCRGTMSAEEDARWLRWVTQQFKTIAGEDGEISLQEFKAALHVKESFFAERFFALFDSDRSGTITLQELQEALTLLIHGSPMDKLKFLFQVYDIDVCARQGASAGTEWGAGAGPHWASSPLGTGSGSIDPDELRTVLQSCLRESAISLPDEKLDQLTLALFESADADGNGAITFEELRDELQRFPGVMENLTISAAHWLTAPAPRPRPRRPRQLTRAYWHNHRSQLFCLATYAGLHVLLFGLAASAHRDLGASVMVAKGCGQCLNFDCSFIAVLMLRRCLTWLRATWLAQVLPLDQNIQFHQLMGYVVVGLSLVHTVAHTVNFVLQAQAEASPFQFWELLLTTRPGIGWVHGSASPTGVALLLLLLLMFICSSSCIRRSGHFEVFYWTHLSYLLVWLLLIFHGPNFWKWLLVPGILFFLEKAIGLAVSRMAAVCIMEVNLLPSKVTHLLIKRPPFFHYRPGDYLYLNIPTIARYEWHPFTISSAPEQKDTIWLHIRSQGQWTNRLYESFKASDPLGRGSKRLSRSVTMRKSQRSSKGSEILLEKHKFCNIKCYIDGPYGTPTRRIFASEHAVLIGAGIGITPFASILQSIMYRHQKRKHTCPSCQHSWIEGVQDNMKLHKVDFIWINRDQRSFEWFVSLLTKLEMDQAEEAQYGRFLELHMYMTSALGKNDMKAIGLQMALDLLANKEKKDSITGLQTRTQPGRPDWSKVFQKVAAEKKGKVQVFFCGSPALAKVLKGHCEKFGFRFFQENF
Sequence of NADPH oxidase 2 (Homo sapiens) (P04839 whole entry, looked up): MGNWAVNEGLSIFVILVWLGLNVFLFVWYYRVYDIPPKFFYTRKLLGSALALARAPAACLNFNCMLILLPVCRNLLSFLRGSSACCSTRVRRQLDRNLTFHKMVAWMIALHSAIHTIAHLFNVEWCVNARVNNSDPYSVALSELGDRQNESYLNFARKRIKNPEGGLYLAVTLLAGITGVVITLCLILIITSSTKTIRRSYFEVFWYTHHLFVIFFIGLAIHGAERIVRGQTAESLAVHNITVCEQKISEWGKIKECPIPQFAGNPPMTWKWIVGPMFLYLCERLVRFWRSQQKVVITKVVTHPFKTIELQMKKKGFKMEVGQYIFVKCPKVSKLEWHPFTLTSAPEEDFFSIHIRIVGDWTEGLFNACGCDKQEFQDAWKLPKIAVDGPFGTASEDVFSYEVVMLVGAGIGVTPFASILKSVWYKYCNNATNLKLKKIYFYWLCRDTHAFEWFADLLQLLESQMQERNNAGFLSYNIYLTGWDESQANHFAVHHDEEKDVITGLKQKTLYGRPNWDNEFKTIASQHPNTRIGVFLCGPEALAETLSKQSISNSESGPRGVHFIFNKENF

On to `CCc1cc2c(nc1CC)CCN(CCC(C)=NO[C@H](C)c1cn([C@H](CO)Cc3ccccc3)nn1)C2`, for which the z-score in experiment [1] was -0.266 (inactive); in experiment [3], 4.7 (inactive); in experiment [4], 1.3 (inactive); in experiment [5], 1.84 (inactive); in experiment [6], 0.514 (inactive); in experiment [7], 0.917. For the same compound, the z-score in [8] was -0.221 (inactive); in experiment [9], -0.461 (inactive); in experiment [10], 2.32; in [11], 0.449; in [12], 1.22; in experiment [13], 0.405. Also, the z-score in experiment [14] was 0.341; in experiment [15], -0.905; in experiment [16], 0.551; in experiment [17] it was -1.37 (inactive); in experiment [18], -0.664; in experiment [19], 0.105. Besides, the z-score in [20] was -0.285 (inactive). In experiment [2], this compound came in with a composite z-score of 0.832.

`CCN1C(=O)[C@H]2[C@H]3[C@H](O)[C@H](O)CC(=O)[C@@H]3CC[C@H]2C1=O`: the z-score in experiment [1] is 0.0972 (inactive); in experiment [3] it was -0.0937 (inactive); in experiment [4], -0.0275 (inactive); in experiment [5] it was -0.403 (inactive); in experiment [6], -0.138 (inactive); in experiment [7], -0.108. Also, the z-score in experiment [8] was -1.19 (inactive); in [9] it was 0.1 (inactive); in experiment [10], 0.0328; in experiment [11] it was 0.111; in experiment [12] it was 0.0891; in [13] it was 0.0082. Also, the z-score is -0.681 in [14]; 0.177 in experiment [15]; 0.231 in experiment [16]; 0.55 (inactive) in [17]; -0.0467 in experiment [18]; -0.22 in [19]. For the same compound, the z-score in experiment [20] was -0.561 (inactive). The compound further gave a composite z-score in experiment [2] of -0.149.

On to `CCOC(=O)[C@H](Cc1ccccc1)NC(=O)OC1CC(CCC2CC(CC)=NO2)OC2(CCCC(COC(=O)NCCC(C)C)O2)C1` (stereo not given in full), for which the z-score in experiment [1] was -0.0799 (inactive); in experiment [3] it was 3.14 (inactive); in experiment [4] it was -0.0787 (inactive); in experiment [5] it was -0.648 (inactive); in [6] it was -0.39 (inactive); in experiment [7], -0.459. Moreover, the z-score in experiment [8] is -0.405 (inactive); in [9], 0.109 (inactive); in experiment [10], 1.04; in [11], -0.0093; in experiment [12], -1.14; in [13], -1.1. For the same compound, the z-score in experiment [14] is -3.44; in experiment [15], -3.72; in experiment [16] it was -0.0294; in [17] it was 0.513 (inactive); in experiment [18] it was -0.462; in [19], -1.22. In addition, in [20], the z-score was 0.453 (inactive). Also, the composite z-score in experiment [2] is -0.101.

In the case of `C[n+]1ccc(-c2ccc(CO)cc2)cc1`, the z-score is 0.209 (inactive) in experiment [1]; -0.8 (inactive) in experiment [3]; -0.376 (inactive) in experiment [4]; -1.05 (inactive) in [5]; -0.0148 (inactive) in experiment [6]; -0.6 in experiment [7]. Further, the z-score in [8] was -0.225 (inactive); in [9], -0.0911 (inactive); in experiment [10], -3.04; in experiment [11], -1.45; in experiment [12] it was -0.84; in experiment [13], -0.0981. The z-score in experiment [14] is -0.31; in experiment [15], -0.196; in experiment [16], -1.04; in experiment [17], -0.872 (inactive); in experiment [18], -0.634; in experiment [19], 0.236. Also, in [20], the z-score is -0.939 (inactive). Further, the composite z-score in [2] is -0.0303.

For the compound `C[C@@H](c1ccccc1)N1C(=O)[C@H]2[C@H]3[C@H](O)[C@H](O)CC(=NOCc4ccccc4)[C@H]3CC[C@H]2C1=O`, the z-score in [1] is 0.331 (inactive); in [3], 31.6 (active); in experiment [4], 6.36 (inactive); in [5] it was 0.321 (inactive); in [6] it was 1.21 (inactive); in [7], -0.182. The z-score was -1.53 (inactive) in experiment [8]; 0.0357 (inactive) in experiment [9]; -3.27 in experiment [10]; 0.654 in experiment [11]; -0.602 in experiment [12]; -0.159 in experiment [13]. Moreover, the z-score in experiment [14] was 0.503; in [15], 0.13; in experiment [16], 0.879; in experiment [17] it was 0.925 (inactive); in [18] it was 0.00496; in experiment [19], -1.55. Further, the z-score in [20] is -0.428 (inactive). In experiment [2], this compound returned a composite z-score of -0.0518.

As to `CCN1C(=O)[C@H]2[C@H]3[C@H](O)[C@H](O)CC(=NO[C@@H](C)c4cn([C@H](CO)Cc5ccccc5)nn4)[C@@H]3CC[C@H]2C1=O`, the z-score in experiment [1] was 0.115 (inactive); in [3], 0.202 (inactive); in experiment [4], 0.453 (inactive); in [5], 0.357 (inactive); in experiment [6], 0.146 (inactive); in [7], -0.66. Further, the z-score in [8] was 0.0799 (inactive); in experiment [9] it was -2.08 (inactive); in [10], 0.0391; in experiment [11], -0.293; in experiment [12] it was 0.0248; in [13], -0.644. Moreover, the z-score in experiment [14] is -1.59; in experiment [15], -0.784; in experiment [16], -0.559; in experiment [17], -1.49 (inactive); in experiment [18], 0.695; in [19], 0.0117. Moreover, the z-score in [20] was -0.499 (inactive). The composite z-score in experiment [2] is 0.0618.

For the compound `CO[C@@H]1COC(=O)CC=C[C@H](C)[C@H](OC)COC(=O)[C@H](C)NC(=O)CC=C[C@H]1C`, the z-score in experiment [1] was 0.525 (inactive); in [3], 0.0859 (inactive); in experiment [4], 0.0159 (inactive); in experiment [5], 0.704 (inactive); in experiment [6], 0.107 (inactive); in experiment [7], -0.0908. Moreover, the z-score is -0.402 (inactive) in experiment [8]; -0.249 (inactive) in experiment [9]; -0.159 in experiment [10]; 0.296 in [11]; 0.256 in [12]; 0.64 in [13]. The z-score in experiment [14] is -0.0284; in [15] it was 0.403; in [16], 0.904; in experiment [17] it was -0.878 (inactive); in experiment [18] it was 0.403; in experiment [19] it was 0.273. In addition, the z-score in experiment [20] is 0.932 (inactive). Further, the composite z-score in [2] was -0.012.

On to `CO[C@H]1COC(=O)CC=C[C@@H](C)[C@H](OC)COC(=O)[C@@H]2CCCN2C(=O)CC=C[C@@H]1C`, for which the z-score was 0.544 (inactive) in experiment [1]; -0.0903 (inactive) in experiment [3]; -0.289 (inactive) in experiment [4]; -0.32 (inactive) in [5]; -0.0159 (inactive) in experiment [6]; 1.14 in [7]. Also, the z-score in [8] was 0.833 (inactive); in experiment [9], 0.196 (inactive); in experiment [10], 0.0432; in [11] it was 0.976; in experiment [12] it was 0.308; in experiment [13], -0.259. In addition, the z-score in experiment [14] was 0.491; in experiment [15], -0.394; in experiment [16], 0.0843; in experiment [17] it was -0.0391 (inactive); in experiment [18], -0.83; in [19], 1.22. In addition, the z-score in experiment [20] was 0.572 (inactive). Besides, the composite z-score in experiment [2] was found to be 0.114.
